Data on 14 molecules can be found in the supplement of paper PMC4237247.

This assay concerns HeLa. Description: percent cells in G2/M phase; higher = more G2/M arrest. The following applies: 10 µM; 20 h; hit class: G2/M-phase inhibitor. The procedure:
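HTS of 79,827 drug-like compounds at 10 uM. HeLa cells in 384-well plates were treated for 20 h, fixed, stained with Vybrant DyeCycle Green and scanned on an Acumen eX3 cytometer to give per-well cell cycle profiles. Only G2/M hits (>=67% G2/M) are listed.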
For the molecule `COc1ccc(/C=C/c2ccc3cccc(O)c3n2)cc1C`, the “percent cells in G2/M phase” value is 71.7%.

Turning to `O=C(O)c1ccccc1SC1CC(=O)N(c2ccc(Br)cc2)C1=O` (centres undefined), the “percent cells in G2/M phase” value was determined as 75.3%.

For the molecule `COc1cc(-c2onc3ccc(Cl)cc23)cc(OC)c1OC`, the “percent cells in G2/M phase” value turned out to be 78.1%.

As for `COC(=O)Nc1nc2cc(Sc3ccccc3)ccc2[nH]1` [Fenbendazole], the “percent cells in G2/M phase” value worked out at 66.2%.

In the case of `O=c1[nH]c(/C=C/c2ccccc2F)nc2ccccc12`, the “percent cells in G2/M phase” value came to 76.3%.

`COC(=O)Nc1nc2ccc(SC(C)C)cc2[nH]1` [Methiazole]: the “percent cells in G2/M phase” value was found to be 72.9%.

Take `COC(=O)Nc1nc2cc(C(=O)c3ccccc3)ccc2[nH]1` [Mebendazole]: the “percent cells in G2/M phase” value is 76.8%.

Consider `COc1cc(NS(=O)(=O)c2ccc(NC(C)=O)cc2)c(OC)cc1Cl`, for which the “percent cells in G2/M phase” value came out at 71%.

Consider `CCN(CC)CCN1C(=O)C(=O)C(=C(O)c2ccccc2)C1c1ccccc1F` (centres undefined), for which the “percent cells in G2/M phase” value was 68.3%.

For `O=C(CSc1nc2ccc([N+](=O)[O-])cc2s1)c1ccc(Cl)cc1`, the “percent cells in G2/M phase” value was determined as 69.3%.

Consider `COc1ccccc1NC1=CC(=O)CC(c2ccccc2)C1` (centres undefined), for which the “percent cells in G2/M phase” value was found to be 70.1%.

Consider `O=c1[nH]c(/C=C/c2ccccc2)nc2ccccc12`, for which the “percent cells in G2/M phase” value was 69.3%.

As for `CC(=O)Nc1ccc(Nc2nc(-c3c(C)nc4ccccn34)cs2)cc1`, the “percent cells in G2/M phase” value was determined as 78%.

With `CC(=O)O[C@H]1C(=O)[C@@]2(C)[C@H]([C@H](OC(=O)c3ccccc3)[C@]3(O)C[C@H](OC(=O)[C@H](O)[C@@H](NC(=O)c4ccccc4)c4ccccc4)C(C)=C1C3(C)C)[C@]1(OC(C)=O)CO[C@@H]1C[C@@H]2O` [Paclitaxel], the “percent cells in G2/M phase” value turned out to be 75.7%.
